The text below walks through data of PubChem BioAssay (NCATS).

Records with an inconclusive call do not appear. Activity calls are given as the source filed them. Calls follow the shape of the dose curve; as a rule, active = well fitted cell-killing curve with a large enough effect; inconclusive = small, poorly fitted or top-dose-only effect, or effect the other way; inactive = flat fitted curve, though single readings scatter. *1 amine or outer side, *2 acyl side, *3 side chain or, on linkers, in order; H or OH if unused. Where a SMILES comes first, the peptide text is derived from it. Bridges are numbered along the chain shown (N, C = ends). Roman numbers before positions name the chains, in order. [ ]: non-standard residue; d: D form. ξ: configuration not given here. Actinocin(9to1) = Cc1c2oc3c(C)ccc(C(=O)[*:1])c3nc-2c(C(=O)[*:2])c(N)c1=O; ξNMeV = CNC(C(=O)O)C(C)C; ξV = CC(C)C(N)C(=O)O; Sar = CNCC(=O)O
Potency is read from the fitted curve at half-maximal effect.

The test in a line: Identifying Small Molecule Inhibitors of Pancreatic Cancer Stem Cells (SN12C, Spheroid) (AID 1259360).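 As to viability (% of control): 100% = DMSO-treated cells and 0% = wells without cells.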 Particulars: Potency: SN12C spheroid viability; series mostly up to 46.1 µM; viability (% of control): at the top concentration. The text has this:
Progenitor-like cancer cells, often referred to as cancer stem cells (CSC), are believed to be the drivers of therapeutic resistance and rapid recurrence. CSCs are postulated to reside in specific niches characterized by low oxygen tension, limited nutrient supply, and high redox load. Selectively targeting CSC, alone or in combination with cytotoxic agents, as a means to produce durable remissions is an appealing concept. Modeling these cells in in vitro setting is an important step in finding new therapies and/or targets. Multiple reports highlight that forcing cells in culture into 3-dimensionaly architectures (spheroids) re-establishes key progenitor-like transcriptional signatures. Pancreatic cancer is among the diseases with the most dismal outlook which is driven, largely, by recurance following front-line therapies. […] In hopes of deriving new insight into the targeting of these pancreatic CSCs we examined three established pancreatic cancer cell lines in cytotoxicity assays versus a collection of approved and investigational drugs. Importantly, we screened these lines as traditional monolayer (2D) and spheroid (3D) formats to gain an appreciation of agents with differential activity.
Multicellular tumor spheroids from Panc1, MiaPaCa-2, and the primary low-passage tissue culture line SB.06 were seeded in stem cell media (SCM) in nonadherent 6-well plates coated with hydrogel (Corning Life Sciences, Chelmsford, Mass) and pancreatic spheres generated for 14 days before screening. Cells were seeded into 1536-well solid-bottom white tissue culture treated Greiner Bio One Plates (789173-F) using a MultiDrop Combi (Thermofisher Scientific) dispenser and a small sterile cassette. One column was media alone to be used as a :"no cells" control. The plates were then covered with sterilized stainless steel gasketed lids from Kalypsys. After allowing cells to attach for 4 hours, 23 nL of test compound or control (negative control DMSO and positive control 9.2 uM Bortezomib-final) were added from a 1536-well polypropylene compound source plate to each well using a 1536 head pin tool from Kalypsys. Cells were then incubated for 48 hours at 37C, 95% relative humidity and 5% CO2. After 48 hours, plates were removed from the incubator and 3 uL of CellTiter-Glo (Promega) was added using an Aurora Flying Reagent Dispenser Bioraptor. Plates were incubated at room temperature for 10 minutes prior to reading the luminescence on the Viewlux (PerkinElmer). The relative luciferase units are used to calculate the percent activity using the activity of DMSO in the cells and no cells columns for normalization of no inhibition and full inhibition respectively.
As to `O=c1cc(C2=CC=CC3Sc4ccccc4SC23)oc(N2CCOCC2)c1` (configuration not stated), the “viability (% of control)” value was 99.6% (inactive).

Turning to `C[C@@H]1CCN(C(=O)CC#N)C[C@@H]1N(C)c1ncnc2[nH]ccc12`, the “viability (% of control)” value is 95.1% (inactive).

Take `CN(NC(=O)CC(=O)NN(C)C(=S)c1ccccc1)C(=S)c1ccccc1`: the Potency was 0.743 µM (active).

On to `CC[C@@H](C(=O)O)C1CC[C@H](C)C([C@@H](C)[C@H](O)[C@H](C)C(=O)[C@H](CC)C2O[C@]3(C=C[C@@H](O)[C@]4(CC[C@@](C)(C5CC[C@](O)(CC)[C@H](C)O5)O4)O3)[C@H](C)C[C@@H]2C)O1` (some centres not stated), for which the Potency was 1.87 µM (active).

As to `Cc1nnc(C(C)C)n1C1CC2CCC(C1)N2CC[C@H](NC(=O)C1CCC(F)(F)CC1)c1ccccc1` (some centres not stated), the “viability (% of control)” value was 101% (inactive).

Regarding `CCOc1cc2ncc(C#N)c(Nc3ccc(OCc4ccccn4)c(Cl)c3)c2cc1NC(=O)/C=C/CN(C)C`, the Potency is 4.69 µM (active).

As for `CCC1(O)CC2CN(CCc3c([nH]c4ccccc34)[C@@](C(=O)OC)(c3cc4c(cc3OC)N(C=O)[C@H]3[C@](O)(C(=O)OC)[C@H](OC(C)=O)[C@]5(CC)C=CCN6CC[C@]43[C@@H]65)C2)C1` (some centres not stated), the Potency is 3.32 µM (active).

`Cc1c2oc3c(C)ccc(C(=O)N[C@@H]4C(=O)NC(C(C)C)C(=O)N5CCC[C@H]5C(=O)N(C)CC(=O)N(C)C(C(C)C)C(=O)O[C@@H]4C)c3nc-2c(C(=O)N[C@@H]2C(=O)NC(C(C)C)C(=O)N3CCC[C@H]3C(=O)N(C)CC(=O)N(C)C(C(C)C)C(=O)O[C@@H]2C)c(N)c1=O` (some centres not stated) (I: T[ξV]P[Sar][ξNMeV] / II: T[ξV]P[Sar][ξNMeV]; ester I:1-I:C, II:1-II:C; linker I:N-II:N via Actinocin(9to1)): the Potency is 0.0047 µM (active).

`NC(=O)Nc1cc(-c2ccc(CN3CCOCC3)c(F)c2)sc1C(=O)N[C@H]1CCCNC1`: the Potency was 16.6 µM (active).

As to `CCC1(Cc2ccc(N)cc2)CCC(=O)NC1=O` (configuration not stated), the “viability (% of control)” value was 103% [at 92.2 µM] (inactive).

As to `CCCCCCCCCCCCCCCCCCOP(=O)([O-])OC1CC[N+](C)(C)CC1`, the “viability (% of control)” value was 103% [at 29.8 µM] (inactive).

On to `O=C(O)CC/C=C\CC[C@H]1[C@@H](N2CCCCC2)[C@@H](O)C[C@@H]1OCc1ccc(-c2ccccc2)cc1`, for which the “viability (% of control)” value was 96.9% (inactive).
